Reference: PubChem BioAssay (NCI)
Compounds without any hit were thinned out: in the full panel of roughly 83,000, 20% have a hit.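 Treatment: one concentration, 48 hours, 96-well format. Scoring: percent growth, with anything below 10 considered active.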 Unmarked numbers belong to inactive results. The source made the active and inactive calls.

test system: HL-60(TB) leukemia; experiment: NCI-60 one-dose screen, 48 h (100 = growth as untreated, 0 = no growth, -100 = all killed); conditions: 10 µM unless noted

Row | Structure (SMILES) | growth
1 | CC1CC(C(C)(C)C)C(=O)C(C(C)(C)C)C1 (stereo unspecified) | 107%
2 | c1cn2cc(-c3ccc4cn[nH]c4c3)nc(Nc3ccc(N4CCOCC4)cc3)c2n1 | 71.1%
3 | COC(=O)[C@H](C(C)C)n1c(=O)c2cc(OC)c(OC)cc2c2cnc3[nH]ccc3c21 | 16.1%
4 | COc1ccc(C2=NN(C(C)=O)C(c3cccc(Nc4ccnc5cc(Cl)ccc45)c3)C2)cc1 (stereo unspecified) | 57.2%
5 | O=C(c1ccc(Cl)cc1)N1CCCCC1 | 98.7%
6 | C[C@H]1[C@H](C)CC[C@]2(COC(=O)CCC(=O)O)CC[C@]3(C)C(=CC[C@@H]4[C@@]5(C)CCCNC(C)(C)[C@@H]5CC[C@]43C)[C@H]12 | 49.3% [100 µM]
7 | COc1ccc2c(c1)c(-c1nc(-c3c[nH]c4ncccc34)cs1)cn2CCNC(=O)OC(C)(C)C | 69.2%
8 | O=S(=O)(NC1c2ccccc2Oc2ccccc21)c1cc(Cl)ccc1Cl | 86.7%
9 | O=C(/C=C/c1ccccc1)c1cccc2ccccc12 | 33.7%
10 | Cc1cccc(NC(=O)Nc2ccc(-c3ccc4c(c3)NC(=O)/C4=C\c3ccc[nH]3)cc2)c1 | 75.1%
11 | O=C(/C(=C/c1ccc([N+](=O)[O-])cc1)c1ccccc1)c1ccccc1 | 16.9%
12 | O=C1NCN(CCO)CN1 | 97.5%
13 | CC(=O)OCC1OC(OC2=C(CC=C(C)C)C(=O)c3ccccc3C2=O)C(OC(C)=O)C(OC(C)=O)C1OC(C)=O (stereo unspecified) | -36.7% (active)
14 | CC(C)(C)c1ccc(C(=O)Nc2sc3c(c2C#N)CCC(=O)C3)cc1 | -1.94% (active)
15 | CCc1ccc(-c2ccc(COc3ccc(CC4SC(=O)NC4=O)cc3)cc2)cc1 (stereo unspecified) | 88.1%
16 | O=C(Nc1cccc(Cn2c(=O)[nH]c3ccc(Oc4ncccn4)cc3c2=O)c1)c1cccc(Cl)c1 | 54.1%
17 | O=C(NCCCCCCNC(=O)OCc1ccc2c(Cl)cc(Cl)c(O)c2n1)OCc1ccc2c(Cl)cc(Cl)c(O)c2n1 | -46.2% (active)
18 | COc1ccc2cc(C3=CC(=O)CCC3)ccc2c1 | 89.7%
19 | Cc1ccc(S(=O)(=O)n2cc(C(=O)C(=O)N3CCOCC3)c3ccccc32)cc1 | 66.6%
20 | Cc1ncc(C(=O)Nc2ccc(CN3CCN(C)CC3)c(C(F)(F)F)c2)cc1C#Cc1c(N)ncc2ccc(C#N)cc12 | 45.8%
21 | O=C(CCCC(=O)Nc1ccc(-n2nnc3cc(Cl)c(Cl)cc32)cc1)Nc1ccc(-n2nnc3cc(Cl)c(Cl)cc32)cc1 | 75.9%
22 | O=C(COc1ccc(/C=C2\Cc3ccccc3C2=O)cc1)c1ccc(Cl)cc1 | 118%
23 | COc1ccc(C2=NN(C(=O)c3cc(OC)c(OC)c(OC)c3)C(c3ccc(N(C)C)cc3)C2)cc1 (stereo unspecified) | -18.4% (active)
24 | CC(C)(O)c1cccc(F)c1 | 70.7%
25 | Cc1sc2nc3c4ccccc4c(NCCCN(C)C)nn3c(=O)c2c1C | -71% (active)
26 | Cc1cc(C(=O)O)c(C)n1-c1cccc(C(=O)O)c1 | 56.2%
